Results taken from the supplement of paper PMC12636033.
± gives the standard deviation of the averaged measurements. Whole data set: some 33,000 sequences, median “E-score (rank enrichment, -0.5 to 0.5)” near -0.0075, cut for the highest 2% near 0.23. Only a selection was taken, and the highest values are over-represented in it overall.

system: WT Max(13-93) synthetic (M65Nle); assay: PBM 8-mer E-score (E-score (rank enrichment, -0.5 to 0.5)); higher = stronger preferential binding
Method: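 Protein binding microarray (universal PBM chip covering all 10-mers in fixed probe flanks) with chemically synthesized human Max(13-93) bHLH-LZ analogs (not full-length Max) bearing noncanonical residues (hArg, Tha, Aib, Nle at 65) and aromatic Cys staples. Read-out per 8-mer (and its reverse complement): E-score (rank-based enrichment, -0.5 to 0.5) and Z-score of median probe intensity.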

Row | Sequence | PBM 8-mer E-score
1 | AGTGGAGG | 0.0658 ± 0.0029
2 | ACAACCCC | 0.257 ± 0.052
3 | GATAACCA | 0.24 ± 0.037
4 | GGTTAGGA | 0.0556 ± 0.043
5 | CGAAACGC | -0.14 ± 0.0054
6 | CATGTGCG | 0.296 ± 0.028
7 | GGGAGATA | 0.0313 ± 0.14
8 | ATGACACG | 0.298 ± 0.039
9 | AAGTGTAG | 0.111 ± 0.079
10 | AAAAGCAA | 0.066 ± 0.13
11 | CAGACATC | -0.0722 ± 0.089
12 | GCTGGCCA | -0.0533 ± 0.076
13 | ATGTTCCC | 0.0189 ± 0.083
14 | GGTCCCAC | -0.0853 ± 0.11
15 | CCGCTGAC | -0.231 ± 0.04
16 | AGACGTGA | 0.103 ± 0.038
17 | GGCCTTTA | 0.0556 ± 0.0086
18 | ATAACCCG | -0.0972 ± 0.023
19 | CCACGCGA | 0.0546 ± 0.083
20 | AGATTGGG | 0.0796 ± 0.049
21 | GCGGCCTA | -0.209 ± 0.12
22 | CTTTGTTC | 0.0437 ± 0.024
23 | AGAATAAA | 0.262 ± 0.034
24 | AAAATGTG | 0.205 ± 0.015
25 | ACGACCAA | -0.0717 ± 0.22

Row | Sequence | PBM 8-mer E-score
26 | GCTGCGAC | -0.219 ± 0.069
27 | CGTAGCGC | -0.0505 ± 0.038
28 | AATATTAA | 0.263 ± 0.014
29 | CAGTGTCG | -0.18 ± 0.018
30 | GCAGACCA | -0.213 ± 0.1
31 | ATCCACAA | 0.0288 ± 0.05
32 | CATCATTA | 0.238 ± 0.034
33 | GCTTCCCA | -0.0247 ± 0.11
34 | AAAATGAT | 0.249 ± 0.13
35 | ACATATGG | 0.155 ± 0.071
36 | CCACGTGA | 0.4829 ± 0.002
37 | ATGCAACA | 0.229 ± 0.099
38 | ATTGCGTA | 0.188 ± 0.035
39 | AAGTGTCA | 0.0618 ± 0.14
40 | CTTTAAAC | 0.143 ± 0.0068
41 | CAAGATAA | 0.256 ± 0.014
42 | CGACACCG | -0.265 ± 0.12
43 | GAATACGC | 0.0909 ± 0.01
44 | TGTGTTAA | 0.226 ± 0.034
45 | ACGTGTAG | 0.1905 ± 0.0018
46 | CACGTTCA | 0.163 ± 0.018
47 | ACACATAT | 0.202 ± 0.041
48 | AATTAATC | 0.0672 ± 0.11
49 | GGTAAAAA | -0.00424 ± 0.074
50 | AGAGGCTC | -0.129 ± 0.083

Row | Sequence | PBM 8-mer E-score
51 | AAGTGGAG | 0.0727 ± 0.049
52 | CCAACCGC | -0.126 ± 0.13
53 | ACCTTTTA | 0.027 ± 0.18
54 | CTAGGTAA | -0.0715 ± 0.093
55 | AGGTGATA | -0.0245 ± 0.055
56 | CATGTGTA | 0.357 ± 0.029
57 | TGTTATAA | 0.255 ± 0.026
58 | GGGCATGA | -0.0171 ± 0.012
59 | GCACATGC | 0.251 ± 0.032
60 | AAGCACGA | 0.125 ± 0.0091
61 | CAAATTAC | 0.177 ± 0.062
62 | ACAATGAT | 0.241 ± 0.024
63 | AAAGACAA | 0.2 ± 0.078
64 | CATGTGTC | 0.216 ± 0.053
65 | GACAATTA | -0.0274 ± 0.019
66 | CTATCATA | 0.1619 ± 0.00089
67 | CCGTGCAC | 0.0618 ± 0.097
68 | CATGACAG | 0.0777 ± 0.066
69 | CATTGTAA | 0.134 ± 0.067
70 | ATTACCCA | 0.146 ± 0.11
71 | ACACGTGT | 0.487 ± 0.002
72 | CCGTGAAA | -0.0191 ± 0.012
73 | GTAATGTA | 0.0754 ± 0.18
74 | ATTGTCTC | -0.142 ± 0.088
75 | AATCGGAG | -0.0774 ± 0.087

Row | Sequence | PBM 8-mer E-score
76 | CGTGTCTC | 0.201 ± 0.035
77 | CCCGTGTA | 0.183 ± 0.1
78 | AGGTGACT | -0.0287 ± 0.06
79 | CACGCGCC | 0.238 ± 0.013
80 | GTATATAA | 0.102 ± 0.091
81 | AACGTGAT | 0.268 ± 0.014
82 | CTTAAGTC | 0.0284 ± 0.017
83 | GTATTATA | 0.251 ± 0.046
84 | GTGTTATA | 0.215 ± 0.0088
85 | AAACGTTC | 0.138 ± 0.043
86 | CCGCGTAG | -0.0165 ± 0.042
87 | AAGGCTCT | -0.0744 ± 0.037
88 | CCACGAGA | 0.0679 ± 0.15
89 | AATGGAAG | 0.0617 ± 0.11
90 | TAGTGCAA | 0.023 ± 0.006
91 | GCTCCTTA | -0.0526 ± 0.048
92 | ACAATGTA | 0.239 ± 0.034
93 | AATGTATG | 0.255 ± 0.086
94 | AAGAAATG | 0.101 ± 0.04
95 | GTATGAGA | 0.109 ± 0.033
96 | CGTTCGAC | -0.123 ± 0.034
97 | AGTCACAG | -0.117 ± 0.061
98 | CAAGCACC | -0.0769 ± 0.043
99 | CCCACATC | -0.1 ± 0.063
100 | GTTGTTTA | 0.212 ± 0.071

Row | Sequence | PBM 8-mer E-score
101 | ACGTGTCT | 0.363 ± 0.00056
102 | GACATTAC | 0.0651 ± 0.0097
103 | TGTAAGAA | 0.12121 ± 1.4e-05
104 | AAGACGGA | -0.127 ± 0.033
105 | CACGTAGC | 0.0038 ± 0.017
106 | AATACATA | 0.211 ± 0.11
107 | GCACGTGC | 0.489 ± 0.0044
108 | CATTATAA | 0.107 ± 0.051
109 | AAGAAATA | 0.129 ± 0.0058
110 | GAAACATA | 0.27 ± 0.089
111 | AATAAACC | 0.197 ± 0.028
112 | ATTTTGCC | -0.00751 ± 0.0085
113 | ATGTAAAA | 0.268 ± 0.011
114 | GTAGTACA | 0.0953 ± 0.0039
115 | ACGTGGTA | 0.347 ± 0.069
116 | ATCGCGGC | -0.136 ± 0.14
117 | CCAGAGTC | -0.155 ± 0.0016
118 | AAAGCATA | 0.211 ± 0.026
119 | ATAATTAC | 0.232 ± 0.019
120 | ATGTGCAA | 0.203 ± 0.06
121 | GATTATAA | 0.134 ± 0.066
122 | CAAACATA | 0.143 ± 0.12
123 | CTGTTAAC | -0.00712 ± 0.14
124 | GGAATAAA | 0.0114 ± 0.13
125 | AATGACTG | 0.102 ± 0.018

Row | Sequence | PBM 8-mer E-score
126 | CGGGCGAA | -0.0278 ± 0.057
127 | ACAGCGTG | 0.235 ± 0.013
128 | CAATCACC | 0.0883 ± 0.0053
129 | CTCCCATA | -0.0036 ± 0.067
130 | ATAAAAGG | 0.0572 ± 0.12
131 | ATGGCTAG | 0.0642 ± 0.13
132 | CTTTCGTC | 0.0247 ± 0.074
133 | GCACACGC | 0.284 ± 0.051
134 | AAGCGCGC | 0.0137 ± 0.0014
135 | CTTTTGTA | 0.125 ± 0.051
136 | GTCTTTAA | 0.0691 ± 0.12
137 | AAAATTTG | 0.027 ± 0.066
138 | CCTACTGA | 0.0748 ± 0.039
139 | ATAATCAG | 0.256 ± 0.14
140 | ATTTAAAG | 0.0962 ± 0.044
141 | CCAGGTAG | -0.0484 ± 0.088
142 | GATTCATA | -0.0144 ± 0.0027
143 | CGATTTCC | -0.13 ± 0.008
144 | ATGTAAAT | 0.224 ± 0.021
145 | CTGCTATC | -0.116 ± 0.021
146 | AAAATATC | 0.098 ± 0.12
147 | ACCGCGTA | 0.0537 ± 0.048
148 | AACACGTG | 0.4954 ± 0.001
149 | ATTGTGCC | 0.174 ± 0.071
150 | CGTTCTGC | -0.108 ± 0.038

Row | Sequence | PBM 8-mer E-score
151 | ATGCCACA | 0.00378 ± 0.092
152 | CTAAACAA | 0.0536 ± 0.046
153 | CATAAGCG | -0.0132 ± 0.16
154 | AACGCGTG | 0.222 ± 0.068
155 | CCGTGCAG | -0.0417 ± 0.026
156 | CCCTTCTA | 0.2 ± 0.016
157 | CTCGAAAG | -0.184 ± 0.043
158 | CGATAAAA | 0.0372 ± 0.13
159 | ACATTTTA | 0.297 ± 0.048
160 | AGCGCCTC | -0.185 ± 0.038
161 | ACGTTTTC | 0.116 ± 0.034
162 | GCGTGATA | 0.157 ± 0.0055
163 | AAAACATT | 0.147 ± 0.033
164 | AGCCTGAC | -0.0941 ± 0.14
165 | ACGTCCCC | 0.0319 ± 0.084
166 | ACACATGG | 0.357 ± 0.034
167 | CATGGAAG | 0.251 ± 0.028
168 | AAGTCCGG | -0.0703 ± 0.083
169 | ACACGTGA | 0.4747 ± 0.0033
170 | CCTGTGAA | -0.00915 ± 0.077
171 | AGATACAG | 0.134 ± 0.061
172 | CACAATAC | 0.204 ± 0.018
